# D1 antag = Antagonist of Human D 1 Dopamine Receptor: qHTS; HEK293 TREx D1 cells, calcium flux, dopamine EC80; hits give low values; 360,000 compounds, 3.2% hits; AID 504652, 2011; D(1A) dopamine receptor (Homo sapiens), P21728; activity change, negative = inhibition, % at 10 µM; in the data active = activity change below about -30%
#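 Cells carrying a force-coupled, tetracycline-inducible human D1 receptor report calcium flux. Each well gets a 10 s baseline, compound with 180 s monitoring, then an EC80 dopamine stimulus with a second 180 s kinetic read.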
# D1 agonist = Allosteric Agonists of the Human D1 Dopamine Receptor: qHTS; D(1A) dopamine receptor (Homo sapiens), P21728; 360,000 compounds, 1% hits; activation, % at 2 µM; HEK293 T-REx D1 cells, calcium flux, agonist mode
#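 Inducible HEK293 T-REx D1 cells, force-coupled to calcium signalling, were plated at 4000 cells/well with tetracycline and held overnight at 30 C. After no-wash calcium dye loading, compound-evoked calcium rise over 180 s flagged agonists.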
# D1 PAM = Potentiators of Human D1 Dopamine Receptor: qHTS; HEK293 TREx D1 cells, calcium flux, dopamine EC20 potentiation; potentiation, % at 10 µM; 360,000 compounds, 0.036% hits; D(1A) dopamine receptor (Homo sapiens), P21728; in the data active = potentiation above about 30%
# TRHR enhancer = qHTS for Small Molecule Agonists and Allosteric Enhancers of Human TRH Receptor: Primary Screen for Enhancers | 360,000 compounds, 0.66% hits | enhancement, % at 2 µM | TRHR cells, fluo-8 calcium fluorescence, EC20 TRH enhancement | AID 493056, 2011; in the data active = enhancement above about 30%
# Target sequence (P34981 whole entry, looked up): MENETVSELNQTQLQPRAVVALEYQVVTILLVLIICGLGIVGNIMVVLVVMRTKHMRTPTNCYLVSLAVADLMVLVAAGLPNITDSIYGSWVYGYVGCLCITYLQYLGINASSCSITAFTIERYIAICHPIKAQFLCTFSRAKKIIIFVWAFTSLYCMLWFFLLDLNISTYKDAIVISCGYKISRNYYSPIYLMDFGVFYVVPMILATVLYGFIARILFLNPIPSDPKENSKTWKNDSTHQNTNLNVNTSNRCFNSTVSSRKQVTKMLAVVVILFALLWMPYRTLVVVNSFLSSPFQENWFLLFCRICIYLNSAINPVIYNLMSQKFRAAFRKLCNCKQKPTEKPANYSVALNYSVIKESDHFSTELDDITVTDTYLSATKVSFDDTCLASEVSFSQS
#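 TRHR-expressing cells loaded with fluo-8 calcium dye were read kinetically (ex 480/em 530) during compound addition, then stimulated with an EC20 of TRH (10 nM final). Enhancement of the Gq-mediated intracellular calcium response was scored.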
# TRHR ag = qHTS for Small Molecule Agonists and Allosteric Enhancers of Human TRH Receptor: Primary Screen for Agonists | TRHR cells, calcium flux fluo-8, FDSS agonist mode | AID 493084, 2011 | 360,000 compounds, 0.18% hits | activation, % at 2 µM | Thyrotropin-releasing hormone receptor (Homo sapiens), P34981
#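 Read-out: compound-evoked intracellular calcium rise in TRHR cells, fluo-8 dye, kinetic FDSS fluorescence at 1 s/cycle following a 10-cycle baseline. Cells cultured overnight before dye loading (30 min–1.5 h, RT).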
# Numbers stand for hits; i = inactive; nt = not tested or not shown. An excerpt weighted towards active compounds, which were near 4.6% of everything screened. Rule as the data show it, unless noted: active = activation above about 30%; inactive = the rest.
SMILES,D1 antag,D1 agonist,D1 PAM,TRHR enhancer,TRHR ag
Cc1ccsc1C1C(C#N)=C(N)N(N(C)C)C2=C1C(=O)CCC2 (stereo unspecified),-35,i,i,i,i
CSc1ccccc1NC(=O)c1ccc(CN2CCOCC2)cc1,i,i,i,i,i
O=C(CN1CCCc2ccccc21)N1CCc2ccccc21,i,i,i,i,i
Cc1nnsc1NC(=O)OCc1ccc(Cl)cc1Cl,-32.6,i,i,i,i
CCN(CC)C(=O)CSc1nc2c(sc(=S)n2-c2ccc(C)cc2C)c(=O)[nH]1,-41,i,i,i,i
Cc1cc(C)nc(Nc2n[nH]c(COc3ccc(Cl)cc3)n2)n1,i,34,i,i,i
COc1ccc(C(NC(=O)c2cccc(F)c2)c2ccccc2)cc1 (stereo unspecified),-31.1,i,i,i,i
Cc1ccc(C)n1C1CCS(=O)(=O)C1 (stereo unspecified),i,i,i,i,i
CC(OC(=O)C1CCN(c2ccc(C(F)(F)F)cn2)CC1)C(=O)c1ccccc1 (stereo unspecified),-31.9,i,i,i,i
COc1ccc(S(=O)(=O)N2CCN(CC(=O)Nc3cccc(OC)c3)CC2)cc1,i,i,i,i,i
CN(C)c1ccc(C(CNC(=O)c2ccc(C(C)(C)C)cc2)N2CCCC2)cc1 (stereo unspecified),i,38,i,i,i
Cc1c(CN2CCN(CC(C)(C)C)C(CCO)C2)[nH]c2ccccc12 (stereo unspecified),i,i,i,i,i
O=Cc1c(NCc2ccc(Cl)cc2)c2ccccc2[nH]c1=O,-36.8,i,i,i,i
CCn1c(/C=C/c2ccc(O)c(O)c2)nc2ccccc2c1=O,i,i,i,34,i
COc1ccc(/C=C/C(=O)OCC(=O)c2ccc3c(c2)NC(=O)CO3)cc1,i,i,30,i,i
CC(C)(C)OC(=O)N[C@H](/C=C/c1ccccc1)C(=O)OC(C)(C)C,nt,i,i,i,i
CCC(=O)N1CCc2cc(S(=O)(=O)NC(C(=O)NCCc3cccc(C)c3)C(C)C)ccc21 (stereo unspecified),-62,i,i,i,i
OC(CNC1CCCC1)COc1ccc(-c2ccccc2)cc1 (stereo unspecified),i,i,i,i,i
CCN(CC)C(=O)C1CCCN(C/C=C/c2ccccc2[N+](=O)[O-])C1 (stereo unspecified),-61.9,i,i,i,i
O=C(c1ccco1)N1CCN(Cc2nnnn2C2CCCCC2)CC1,i,i,i,i,i
Cc1cc([N+](=O)[O-])ccc1NC(=O)Cc1ccc(F)cc1,-32,i,i,i,i
CSCCC(NC(=O)c1ccccc1)C(=O)OCC(=O)c1ccc[nH]1 (stereo unspecified),i,i,i,i,i
CCOc1ccc2[nH]c(=O)c(CN(CCN3CCOCC3)Cc3nnnn3C(C)(C)CC)cc2c1,i,i,i,30,i
COc1ccc(NC(=O)c2cccs2)cc1,i,i,i,i,i
CCCCNC(=O)CN1C(=O)NC2NC(=O)NC21 (stereo unspecified),-43,i,i,i,i
SMILES,D1 antag,D1 agonist,D1 PAM,TRHR enhancer,TRHR ag
CC(=O)c1c(C)[nH]c(C(=O)COC(=O)c2cccnc2Cl)c1C,-33.2,i,i,i,i
Cc1ccc(Cl)cc1NC(=O)COC(=O)CC(C)(C)CC1=NS(=O)(=O)c2ccccc2N1,i,i,i,i,i
COc1ccccc1N1CCN(C(=O)c2cc(-c3ccc(C)c(F)c3)on2)CC1,-80.7,i,i,i,i
COc1ccc(CCNC(=O)C2CCC(C(C)(C)C)CC2)cc1OC (stereo unspecified),-63.0,i,i,i,i
Cc1ccccc1C(=O)NCc1ccc2c(c1)CCN2C(=O)c1ccccc1,-41,i,i,i,i
CC(=O)NCCCc1nc2ccccc2n1Cc1ccccc1C,i,42.5,i,i,i
Cc1ccc(C(=O)NC2CCN(CCCC(=O)c3ccc(F)cc3)CC2)cc1,-38.5,i,i,i,i
O=C1c2ccccc2S(=O)(=O)c2cc(C(=O)N(c3ccccn3)c3ccccn3)ccc21,i,300,i,40,70
Cc1ccc(S(=O)(=O)CC(=O)c2ccccc2)cc1,i,i,i,i,i
O=C(NCc1ccco1)c1ccc2snnc2c1,i,i,i,31.8,i
COc1ccc(C(=O)N2CCc3cc4c(cc3C2C)OCCCO4)cc1 (stereo unspecified),i,i,i,i,i
CS(=O)(=O)N1CCc2cc(S(=O)(=O)NCCNS(=O)(=O)c3ccc4c(c3)CCN4S(C)(=O)=O)ccc21,i,i,i,i,i
Oc1cccc(C(Nc2ccccn2)c2ccc3cccnc3c2O)c1Cl (stereo unspecified),i,i,i,i,i
N#CC1=C(SCC(=O)c2ccccc2)NC2=C(C(=O)CCC2)C1c1ccco1 (stereo unspecified),-44,i,i,i,i
Cc1ccc(/C=C2\SC(=S)N(CCCC(=O)Nc3cc(C)on3)C2=O)cc1,i,i,i,i,i
COc1ccc(-c2cc(=O)c3cc(O)ccc3o2)cc1,-33.6,i,i,i,i
Cc1nc(-c2cccc(S(=O)(=O)N3CCC(C(=O)NCc4ccccc4)CC3)c2)no1,i,i,i,i,i
COc1cc([N+](=O)[O-])ccc1NC(=O)Nc1ccc2c(c1)OCCO2,i,i,i,i,i
CC(=O)OCC1O[C@@H](O[C@@H]2C[C@H]3C(C)(C)[C@H](OC(C)=O)CC[C@]3(C)[C@H]3CC[C@]45C[C@]4(CC[C@H]5[C@@H](C)C[C@@H](O)[C@H](O)C(C)(C)O)[C@@]32C)[C@H](O)[C@@H](O)[C@@H]1O (stereo partly specified),i,334,i,i,i
COc1ccc(N(CC(=O)NCc2ccco2)S(=O)(=O)c2ccc(OC)c(OC)c2)cc1,i,i,i,i,i
Cc1cccc(NC(=O)CSC2=Nc3ccccc3C3=NC(CCC(=O)NCc4ccco4)C(=O)N23)c1 (stereo unspecified),i,i,i,i,i
CC1CCCN(CCOCCOc2ccc(Cl)cc2Br)C1 (stereo unspecified),i,i,i,i,i
COC(=O)c1ccc(NC(=O)Cc2ccc(F)cc2)cc1,-30,i,i,i,i
COc1cccc(N2CCN(C(=S)Nc3cccc(C)c3)CC2)c1,i,i,i,i,i
CCc1ccc(-n2c(SCc3nc(-c4cc(OC)ccc4OC)no3)nnc2-c2ccccc2)cc1,i,i,i,i,i
COc1ccc(CN2CCN(c3ncnc4sc5c(c34)CC(C)CC5)CC2)cc1F (stereo unspecified),i,i,i,i,i
Cc1ccc(Cn2c3ccccc3c3cnn(CC(=O)Nc4cc(Cl)ccc4C)c(=O)c32)cc1,i,i,i,45,i
CCOc1ccccc1NC(=O)COC(=O)/C=C/c1ccc(OC)c(OC)c1,-38,i,i,i,i
CCCCN(CCCC)CCNC(=O)c1cc(=O)[nH]c2ccc(S(=O)(=O)N3CCCCCC3)cc12,i,i,i,i,i
CCCCN(CCCNc1ncnc2nc[nH]c12)c1ccccc1,i,i,i,i,i

# Screening data (PubChem)
